Consider 22 molecules from PubChem BioAssay (NCATS).

Records with an inconclusive call do not appear. Active and inactive are the calls of the source. Unless noted, calls come from the whole dose curve; as a rule, active = well fitted curve in the direction sought with a large enough effect; inconclusive = small, poorly fitted or top-dose-only effect, or another doubt; inactive = no such curve, though single readings can be large; an effect the other way counts as inactive or inconclusive.

The target in assay [1] is Cytochrome P450 3A4 (Homo sapiens) (UniProt P08684). Description: qHTS Assay for Inhibitors and Substrates of Cytochrome P450 3A4 (AID 884). Note: % is set by controls: 0 for no effect and ±100 for the full control effect; nearly all actives have a fitted effect of over 50% in size. In a few lines:
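20 nM human CYP3A4 with 25 uM Luciferin-PPXE (at KM) in 200 mM KPO4, preincubated 10 min with compound; NADPH regeneration started a 60 min RT reaction. Luciferin detected by luminescence, normalized to 57 uM ketoconazole as full inhibition.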
(In qHTS, concentration-response curves come from the screen itself.)

The nature of assay [2]: Confirmation and Secondary Assay for Modulators of Hemoglobin Beta Chain Splicing at IVS2 654 locus (AID 910).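 Note: HeLa cells stably carrying EGFP split by mutant beta-globin IVS2-654 intron; per-well total GFP intensity by laser scanning cytometry after 2-day treatment; % of control where 0% means no effect.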 In a few lines: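 Readout: per-well total peak green fluorescence (488 nm ex, 500–520 nm em) from objects 5–250 µm, reflecting correct splicing of an EGFP-654 reporter. Compounds were applied for 2 days at 37 °C to overnight-plated HeLa EGFP-654 cells; controls were DMSO and 500 nM IVS2-654 PNA.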

A short description of assay [3]: Confirmation and Secondary Assay for Modulators of Hemoglobin Beta Chain Splicing at IVS2 705 locus (AID 930).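 Note: HeLa cells stably expressing the EGFP-705 splicing reporter; GFP fluorescence per well restored by corrected splicing of the IVS2-705 intron in EGFP; % of control where 0% means no effect.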 In a few lines: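 Stable HeLa line with EGFP disrupted by mutant beta-globin intron 2 (705). Overnight attachment, then 2 days of compound at 37C, 5% CO2. Signal: peak GFP intensity summed over objects 5-250 µm.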
A short description of assay [4]: qHTS Assay for Lipid Storage Modulators (AID 1519; calls by dose curve; for activity change, negative = inhibition: % is set by controls: 0 for no effect and ±100 for the full control effect). As to conditions: Drosophila S3 cells, BODIPY lipid droplet/cell ratio, laser cytometry, cells loaded with oleic acid; for activity change, negative = inhibition: at 57.5 µM (top of the series). In a few lines: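 Cells seeded at 5,000 per well were treated with compounds over a concentration series and loaded with oleic acid (400 uM, as added). Lipid droplet fluorescence (488 nm excitation, 500-530 nm channel) was read by laser-scanning cytometry and normalized to 20 uM Triacsin C.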

Assay [5] addresses Cytochrome P450 3A4 (Homo sapiens) (UniProt P08684). Description: qHTS Assay for Activators of Cytochrome P450 3A4 (AID 885). Note: nearly all actives have a fitted effect of over 65% in size. In a few lines:
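Human CYP3A4 (20 nM) with Luciferin-PPXE at 25 uM (its KM) in 200 mM KPO4; 10 min compound preincubation, then NADPH regeneration and 60 min reaction at RT. Luciferin read by luminescence; normalized to 57 uM ketoconazole full inhibition.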

The mark [6] stands for this setting: measured here: cell count channel max response.
Where [7] appears, read: measured here: lipid channel max response.

Cytochrome P450 3A4 (Homo sapiens), sequence (P08684 whole entry, looked up): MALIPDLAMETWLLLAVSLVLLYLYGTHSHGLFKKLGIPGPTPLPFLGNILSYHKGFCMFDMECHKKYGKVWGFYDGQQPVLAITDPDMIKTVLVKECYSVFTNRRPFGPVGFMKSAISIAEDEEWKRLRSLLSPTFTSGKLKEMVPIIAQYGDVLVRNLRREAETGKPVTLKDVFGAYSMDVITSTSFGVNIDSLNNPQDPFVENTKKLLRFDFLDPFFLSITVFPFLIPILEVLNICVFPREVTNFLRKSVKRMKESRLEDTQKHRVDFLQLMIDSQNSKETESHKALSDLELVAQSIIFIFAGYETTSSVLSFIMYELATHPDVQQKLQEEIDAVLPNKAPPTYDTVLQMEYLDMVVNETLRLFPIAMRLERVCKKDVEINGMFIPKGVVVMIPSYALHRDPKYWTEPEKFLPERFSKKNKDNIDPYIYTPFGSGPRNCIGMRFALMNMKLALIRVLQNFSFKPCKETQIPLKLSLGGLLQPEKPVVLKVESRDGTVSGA

Take `C/C=C(/C)C(=O)OC1C(OC(C)=O)[C@@]2(CO)C(O)C[C@@]3(C)C(=CCC4[C@@]5(C)CCC(OC6OC(C(=O)O)[C@@H](O[C@@H]7OC(CO)C(O)C(O)C7O)C(O)[C@H]6O[C@@H]6OC(CO)C(O)C(O)C6O)[C@](C)(CO)C5CC[C@@]43C)C2CC1(C)C` (stereo partly specified): the Potency entry in assay [1], in assay [2] and in assay [3] was “inactive” in each case. In addition, in assay [4], the activity change, negative = inhibition is 9.44% (inactive). Further, the max response in assay [4] (setting [6]) worked out at 18%; in assay [4] (setting [7]), 28.7%.

On to `CC12CCCC(O)(C1)C1CC(C)(C)C1CC2` (stereo unspecified), for which the Potency entry in assay [1], in assay [2] and in assay [3] was “inactive” throughout. Further, the activity change, negative = inhibition in assay [4] is 4.18% (inactive). Moreover, the max response is -0.674% in assay [4] (setting [6]) and 2.69% in assay [4] (setting [7]).

Take `COc1c(C(C)C)oc2cc3oc(=O)ccc3cc12`: the Potency entry in assay [1], in assay [2] and in assay [3] was “inactive” each time. Besides, the activity change, negative = inhibition in assay [4] was 5.54% (inactive). In addition, the max response in assay [4] (setting [6]) came out at 15.7%; in assay [4] (setting [7]), 22.2%.

Regarding `CC(C)c1c(O)ccc2c1CCC1[C@@](C)(C=O)CCC[C@@]21C` (stereo partly specified), the Potency result in assay [5], in assay [2] and in assay [3] was “inactive” each time. For the same molecule, in assay [4], the activity change, negative = inhibition is -2.8% (inactive). Moreover, the max response in assay [4] (setting [6]) was 1.05%; in assay [4] (setting [7]) it was -0.0657%.

Take `CC(C)=CCC/C(C)=C/COc1ccc2ccc(=O)oc2c1`: the Potency result in assay [5], in assay [2] and in assay [3] was “inactive” throughout. In addition, the activity change, negative = inhibition in assay [4] is -1.25% (inactive). The max response amounted to 27.3% in assay [4] (setting [6]) and 28.1% in assay [4] (setting [7]).

For the molecule `CC(C)CCCC(C)C1CCC2C3=CC[C@@H]4CC(O)CC[C@@]4(C)C3CC[C@]21C` (stereo partly specified), the Potency result in assay [1], in assay [2] and in assay [3] was “inactive” each time. For the same molecule, in assay [4], the activity change, negative = inhibition was -3.72% (inactive). In addition, the max response was found to be 6.46% in assay [4] (setting [6]) and 4.39% in assay [4] (setting [7]).

On to `C/C(=C\CO)CCC(C)CCCC(C)CCCC(C)C` (stereo unspecified), for which the Potency entry in assay [1], in assay [2] and in assay [3] was “inactive” each time. The activity change, negative = inhibition in assay [4] was 6.09% (inactive). Besides, the max response in assay [4] (setting [6]) was 8.07%; in assay [4] (setting [7]) it was 14.9%.

In the case of `CC(=O)OC[C@@]1(O)C[C@]23CCC4c5ccoc5CC[C@@]4(C)C2CCC1C3` (stereo partly specified), the Potency entry in assay [5], in assay [2] and in assay [3] was “inactive” in each case. Further, the activity change, negative = inhibition in assay [4] is 6.91% (inactive). The max response in assay [4] (setting [6]) amounted to 7.17%; in assay [4] (setting [7]), 15.2%.

In the case of `CCOc1cccc(C(=O)c2ccc(O)c(O)c2O)c1`, the Potency result in assay [1], in assay [2] and in assay [3] was “inactive” throughout. Besides, the activity change, negative = inhibition in assay [4] is 3.56% (inactive). Besides, the max response was 9.44% in assay [4] (setting [6]) and -1.04% in assay [4] (setting [7]).

As to `O=C(/C=C(\O)c1ccccc1)c1ccccc1O`, the Potency entry in assay [5], in assay [2] and in assay [3] was “inactive” each time. Besides, the activity change, negative = inhibition in assay [4] was -15.7% (inactive). Besides, the max response is -12.9% in assay [4] (setting [6]) and -24.5% in assay [4] (setting [7]).

Consider `CCCCC(=O)O[C@@]1(C(=O)CO)C(C)CC2C3CCC4=CC(=O)C=C[C@@]4(C)[C@]3(F)C(O)C[C@]21C` (stereo partly specified), for which the Potency entry in assay [5], in assay [2] and in assay [3] was “inactive” each time. Moreover, in assay [4], the activity change, negative = inhibition is -6.08% (inactive). The max response in assay [4] (setting [6]) is 9.88%; in assay [4] (setting [7]), 7.08%.

Consider `CC(=O)OC1CC2C(C)(C)C(=O)C3OC3[C@]2(C)C2CC[C@@]3(C)C(c4ccoc4)OC(=O)C4OC43[C@]12C` (stereo partly specified), for which the Potency entry in assay [1], in assay [2] and in assay [3] was “inactive” throughout. Moreover, in assay [4], the activity change, negative = inhibition was -0.845% (inactive). Besides, the values for the max response in assay [4] (setting [6]) and in assay [4] (setting [7]) were -15.4% and -5.43%, respectively.

For the molecule `C#CCCCCCCCCCCCc1ccco1`, the Potency result in assay [5], in assay [2] and in assay [3] was “inactive” throughout. In addition, the activity change, negative = inhibition in assay [4] is 2.25% (inactive). Moreover, the max response in assay [4] (setting [6]) came to 8.94%; in assay [4] (setting [7]), 11.4%.

As for `C=CC(C1=CC(=O)C(OC)=CC1=O)c1ccc(O)cc1` (stereo unspecified), the Potency entry in assay [5], in assay [2] and in assay [3] was “inactive” throughout. In addition, in assay [4], the activity change, negative = inhibition is 12.9% (inactive). The max response in assay [4] (setting [6]) was determined as 1.65%; in assay [4] (setting [7]), 16.7%.

Consider `CC(=O)C1CCC2C3CCC4=CC(=O)CC[C@@]4(C)C3CC[C@]12C` (stereo partly specified), for which the Potency entry in assay [1], in assay [2] and in assay [3] was “inactive” each time. Further, the activity change, negative = inhibition in assay [4] is 4.88% (inactive). The max response in assay [4] (setting [6]) came to 4.44%; in assay [4] (setting [7]) it was 13.5%.

For the molecule `CC1=C(/C=C/C(C)=C/C=C/C(C)=C/C=C/C=C(C)/C=C/C=C(C)/C=C/C(=O)[C@]2(C)CC(O)CC2(C)C)C(C)(C)CC(O)C1` (stereo partly specified), the Potency entry in assay [1], in assay [2] and in assay [3] was “inactive” in each case. Moreover, in assay [4], the activity change, negative = inhibition was 7.14% (inactive). Also, the max response in assay [4] (setting [6]) came out at 11.8%; in assay [4] (setting [7]), 22.4%.

On to `C=CC1=C(C)/C(=C/c2[nH]c(Cc3[nH]c(/C=C4\NC(=O)C(C)=C4C=C)c(C)c3CCC(=O)O)c(CCC(=O)O)c2C)NC1=O`, for which the Potency entry in assay [1], in assay [2] and in assay [3] was “inactive” each time. The activity change, negative = inhibition in assay [4] was -0.375% (inactive). The figures for the max response in assay [4] (setting [6]) and in assay [4] (setting [7]) were 3.69% and 3.49%, respectively.

Consider `C=CCCCCCCCCCCCC(O)CC(O)CO` (stereo unspecified) (tested in a mixture with another compound), for which the Potency result in assay [1], in assay [2] and in assay [3] was “inactive” throughout. Also, the activity change, negative = inhibition in assay [4] was 11.1% (inactive). The max response in assay [4] (setting [6]) was determined as 1.75%; in assay [4] (setting [7]), 15.4%.

For `CC(=O)OC1CCC2(C)C3=C(CCC2C1(C)C)[C@]1(C)CCC(C(C)CCC=C(C)C)[C@]1(C)CC3` (stereo partly specified), the Potency entry in assay [5], in assay [2] and in assay [3] was “inactive” each time. In assay [4], the activity change, negative = inhibition was -0.993% (inactive). Moreover, the figures for the max response in assay [4] (setting [6]) and in assay [4] (setting [7]) were 20.7% and 23.4%, respectively.

On to `COc1ccc(-c2cc(=O)c3c(O)c(OC)c(O[C@@H]4OC(COC5OC(C)C(O)C(O)[C@@H]5O)C(O)C(O)C4O)cc3o2)cc1` (stereo partly specified), for which the Potency result in assay [1] and in assay [3] was “inactive” in each case. Further, the activity change, negative = inhibition in assay [4] was 4.35% (inactive). Besides, the max response in assay [4] (setting [6]) is 13.3%; in assay [4] (setting [7]), 15.5%.

`CNC(CC(=O)O)C(=O)O` (stereo unspecified): the Potency entry in assay [1], in assay [2] and in assay [3] was “inactive” in each case. Moreover, in assay [4], the activity change, negative = inhibition was 0.835% (inactive). For the same molecule, the max response was 10.8% in assay [4] (setting [6]) and 11.7% in assay [4] (setting [7]).

With `CC1=C(C(=O)O)N2C(=O)C(NC(=O)C(N)C3=CCC=CC3)C2SC1` (stereo unspecified), the Potency result in assay [1], in assay [2] and in assay [3] was “inactive” each time. Further, the activity change, negative = inhibition in assay [4] was 10.8% (inactive). Also, the max response came to 14% in assay [4] (setting [6]) and 29.2% in assay [4] (setting [7]).
